According to PubChem BioAssay (Tox21):
Records with an inconclusive call do not appear. Calls of active or inactive are those of the source. Unless noted, calls follow the shape of the dose curve; as a rule, active = well fitted curve in the direction sought with a large enough effect in the repeat runs; inconclusive = weak or mixed curves; inactive = no such curve, though single readings can be large; an effect the other way counts as inactive or inconclusive.

What was measured:
[1] = qHTS assay to identify small molecule agonists of the AP-1 signaling pathway - cell viability counter screen (AID 1159525; calls by dose curve; also: nearly all actives have a fitted effect of over 55% in size; also: potency is read from the fitted curve at half-maximal effect)
In short: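 Intracellular ATP by Cell Titer Glo luminescence (30 min, RT) in the same ME-180 AP-1-bla wells after the 5 h compound exposure at 37 °C. Normalised to tetra n-octyl ammonium bromide and DMSO controls.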

[2] = qHTS assay to identify small molecule antagonists of the estrogen related receptor (ERR) signaling pathway from Tox21 library - cell viability counter screen (AID 1224834); also: nearly all actives have a fitted effect of over 30% in size; also: potency is read from the fitted curve at half-maximal effect
In short: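 ERR cells, 2,000/well; 6 h settle at 37 C/5% CO2; pin-tool compound transfer in DMSO; 17.5 h at 37 C; CellTiter-Fluor, 30 min; fluorescence intensity.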

[3] = biological target: Luciferin 4-monooxygenase (Photinus pyralis) (UniProt P08659); assay: qHTS assay to identify small molecule inhibitors of firefly luciferase (AID 1224835); also: nearly all actives have a fitted effect of over 25% in size; also: potency is read from the fitted curve at half-maximal effect
In short: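 Inhibition of purified Photinus luciferase is measured by luminescence. Substrate levels (D-luciferin, ATP) sit at their KM values. Each compound is tested in a concentration series.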

[4] = qHTS assay to identify small molecule agonists of the constitutive androstane receptor (CAR) signaling pathway - cell viability counter screen (AID 1224836); also: nearly all actives have a fitted effect of over 45% in size; also: potency is read from the fitted curve at half-maximal effect
In short: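 Using CellTiter-Fluor, viability of HepG2 cells harbouring hCAR and CYP2B6-2.2kb was measured following 23 h incubation with a 15-concentration compound series plus PK11195 (0.75 uM final).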

[5] = qHTS assay to identify small molecule antagonists of the constitutive androstane receptor (CAR) signaling pathway - cell viability counter screen (AID 1224837); also: nearly all actives have a fitted effect of over 45% in size; also: potency is read from the fitted curve at half-maximal effect
In short: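 Viability was measured with CellTiter-Fluor in a HepG2 line carrying stably transfected hCAR and a CYP2B6-2.2kb construct. Cells were exposed for 23 hr at 37 C to 15 compound concentrations with 50 nM CITCO as agonist.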

[6] = qHTS RealTime-Glo MT Cell Viability Assay in HepG2 cells - 24 hour (AID 1224867); also: nearly all actives have a fitted effect of over 50% in size; also: potency is read from the fitted curve at half-maximal effect
In short: (§1)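 HepG2 cells were seeded at 600 cells/well together with NanoLuc luciferase and a cell-permeant prosubstrate, preincubated 5 h at 37 C/5% CO2, then pin-dosed with compounds in DMSO. Nonlytic luminescence from viable cells was read at each time point.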

[7] = qHTS RealTime-Glo MT Cell Viability Assay in HepG2 cells - 16 hour (AID 1224885); also: nearly all actives have a fitted effect of over 50% in size; also: potency is read from the fitted curve at half-maximal effect
In short: as §1

[8] = qHTS assay to identify small molecule antagonists of the androgen receptor (AR) signaling pathway using the MDA cell line in the presence of 0.5 nM R1881 - cell viability counter screen (AID 1259242); also: nearly all actives have a fitted effect of over 45% in size; also: potency is read from the fitted curve at half-maximal effect
In short: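 Steps: plate MDA-kb2 cells, rest 5 hr at 37C without CO2; pin in compounds in DMSO; add R1881 to 0.5 nM final; incubate 16 hr; add CellTiter-Fluor, 30 min; read fluorescence.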

[9] = qHTS assay to identify small molecule antagonists of the sonic hedgehog signaling (Shh) pathway - cell viability counter screen (AID 1259367); also: nearly all actives have a fitted effect of over 55% in size; also: potency is read from the fitted curve at half-maximal effect
In short: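 CellTiter-Fluor signal in conditioned medium-stimulated 3T3 Gli1-Luc cells, 23 hr compound exposure, 37C.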

[10] = qHTS assay to identify small molecule agonists of the estrogen receptor alpha (ER-alpha) signaling pathway in the presence of an antagonist - cell viability counter screen (AID 1259386);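 also: cells exposed to compounds for 22 h at 37 °C before the viability read; nearly all actives have a fitted effect of over 30% in size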; also: potency is read from the fitted curve at half-maximal effect
In short: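 Cytotoxicity was measured in parallel with the ERE-luciferase agonist screen, in the same wells. The cells were VM7Luc4E2, which endogenously express ER-alpha, and treatment was with compounds plus 10.0nM ICI-182,780 for 22hr.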

[11] = qHTS assay to identify small molecule antagonists of the TGF-beta/Smad signaling pathway - cell viability counter screen (AID 1346824); also: nearly all actives have a fitted effect of over 50% in size; also: potency is read from the fitted curve at half-maximal effect
In short: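 Cytotoxicity counter-screen run in the same wells as the beta-lactamase Smad reporter read: CellTiter-Glo luminescence after 30 min at room temperature. HEK 293T SBE-bla cells had 5 hr compound exposure at 37 C with TGF-beta1 (0.25 ng/mL stock).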

[12] = qHTS assay to identify small molecule agonists of the TGF-beta/Smad signaling pathway - cell viability counter screen (AID 1346829); also: top concentration of the series differs between compounds; nearly all actives have a fitted effect of over 45% in size
In short: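 CellTiter-Glo luminescence readout; SBE-bla HEK 293T cells, overnight plating, compound 5 hr at 37 C/5% CO2, then bla substrate 2 hr RT, then CellTiter-Glo 30 min RT.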

[13] = biological target: Cytochrome P450 2C19 (Homo sapiens) (UniProt P33261); assay: Cytochrome P450 Family 2 Subfamily C Member 19 (CYP2C19) small molecule antagonists: luciferase reporter qHTS assay (AID 1671197); also: nearly all actives have a fitted effect of over 65% in size; also: potency is read from the fitted curve at half-maximal effect
In short: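 Enzyme-substrate mix with proluciferin substrate (P450-Glo CYP2C19 system) preincubated with compounds 10 min at room temperature; NADPH regeneration solution added, 37C for 1 h; detection reagent stops reaction, luminescence read after 20 min. Ketoconazole positive control.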

[14] = biological target: Cytochrome P450 2C9 (Homo sapiens) (UniProt P11712); assay: Cytochrome P450 Family 2 Subfamily C Member 9 (CYP2C9) small molecule antagonists: luciferase reporter qHTS assay (AID 1671198); also: nearly all actives have a fitted effect of over 50% in size; also: potency is read from the fitted curve at half-maximal effect
In short: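 Enzyme-substrate mix preincubated with compound 10 min at room temperature; reaction started with NADPH regeneration solution, 1 h 37C. Luminescent luciferin product read after 20 min detection reagent.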

[15] = biological target: Retinoic acid receptor RXR-alpha (Homo sapiens) (UniProt P19793); assay: qHTS assay to identify small molecule agonists of the RXR signaling pathway (AID 1159527; calls by dose curve; also: nearly all actives have a fitted effect of over 35% in size; also: potency is read from the fitted curve at half-maximal effect)
In short: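 16 hr incubation of compound-treated RXR-alpha-UAS-bla HEK 293T cells (2% charcoal-stripped FBS, 37 C) preceded a 2 hr room-temperature LiveBLAzer FRET substrate step and blue/green fluorescence measurement.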

[16] = qHTS RealTime-Glo MT Cell Viability Assay in HEK293 cells - 32 hour (AID 1224868); also: nearly all actives have a fitted effect of over 50% in size; also: potency is read from the fitted curve at half-maximal effect
In short: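 HEK293 cells were seeded at 600 cells/well together with NanoLuc luciferase and cell-permeant prosubstrate, preincubated 5 h at 37 C/5% CO2, then given compound in DMSO by pintool. Luminescence from viable-cell prosubstrate reduction was read repeatedly over 40 h.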

[17] = A CellTox Green Cytotoxicity Assay to monitor cytotoxicity in HepG2 cells - 24 hour (AID 1224878); also: nearly all actives have a fitted effect of over 45% in size; also: potency is read from the fitted curve at half-maximal effect
In short: (§2)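 Cells and non-lytic dye reagent are dispensed together (600 HepG2 cells/well) and incubated 5 h before DMSO compound transfer. Kinetic fluorescence is then recorded in the same wells during 40 h at 37 C.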

[18] = A CellTox Green Cytotoxicity Assay to monitor cytotoxicity in HepG2 cells - 40 hour (AID 1224879); also: nearly all actives have a fitted effect of over 40% in size; also: potency is read from the fitted curve at half-maximal effect
In short: as §2

[19] = A CellTox Green Cytotoxicity Assay to monitor cytotoxicity in HepG2 cells - 32 hour (AID 1224883); also: nearly all actives have a fitted effect of over 50% in size; also: potency is read from the fitted curve at half-maximal effect
In short: as §2

[20] = A CellTox Green Cytotoxicity Assay to monitor cytotoxicity in HEK293 cells - 8 hour (AID 1224884); also: nearly all actives have a fitted effect of over 35% in size; also: potency is read from the fitted curve at half-maximal effect
In short: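 Cells (HEK293, 600/well) and dye reagent are dispensed together. After 5 h at 37 C, 23 nL compound is pinned in. Plates stay at 37 C for 40 h with fluorescence read at 0h, 8h, 16h, 24h, 32h and 40h.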

Measured: Potency

Cytochrome P450 2C9 (Homo sapiens), sequence (P11712 whole entry, looked up): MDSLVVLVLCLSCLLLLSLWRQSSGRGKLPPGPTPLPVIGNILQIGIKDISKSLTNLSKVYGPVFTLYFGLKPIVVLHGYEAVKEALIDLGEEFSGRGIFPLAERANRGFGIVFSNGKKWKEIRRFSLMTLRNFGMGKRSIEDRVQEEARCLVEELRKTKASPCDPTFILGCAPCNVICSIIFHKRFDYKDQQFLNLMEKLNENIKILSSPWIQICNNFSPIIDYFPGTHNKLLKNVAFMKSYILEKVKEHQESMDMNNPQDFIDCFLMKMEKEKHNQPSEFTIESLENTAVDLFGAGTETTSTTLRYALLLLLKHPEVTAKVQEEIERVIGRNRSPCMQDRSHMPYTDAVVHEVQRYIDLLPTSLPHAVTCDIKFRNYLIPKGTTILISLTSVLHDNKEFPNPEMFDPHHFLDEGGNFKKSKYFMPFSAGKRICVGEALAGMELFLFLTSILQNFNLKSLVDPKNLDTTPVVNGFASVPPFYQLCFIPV
Luciferin 4-monooxygenase (Photinus pyralis), sequence (P08659 whole entry, looked up): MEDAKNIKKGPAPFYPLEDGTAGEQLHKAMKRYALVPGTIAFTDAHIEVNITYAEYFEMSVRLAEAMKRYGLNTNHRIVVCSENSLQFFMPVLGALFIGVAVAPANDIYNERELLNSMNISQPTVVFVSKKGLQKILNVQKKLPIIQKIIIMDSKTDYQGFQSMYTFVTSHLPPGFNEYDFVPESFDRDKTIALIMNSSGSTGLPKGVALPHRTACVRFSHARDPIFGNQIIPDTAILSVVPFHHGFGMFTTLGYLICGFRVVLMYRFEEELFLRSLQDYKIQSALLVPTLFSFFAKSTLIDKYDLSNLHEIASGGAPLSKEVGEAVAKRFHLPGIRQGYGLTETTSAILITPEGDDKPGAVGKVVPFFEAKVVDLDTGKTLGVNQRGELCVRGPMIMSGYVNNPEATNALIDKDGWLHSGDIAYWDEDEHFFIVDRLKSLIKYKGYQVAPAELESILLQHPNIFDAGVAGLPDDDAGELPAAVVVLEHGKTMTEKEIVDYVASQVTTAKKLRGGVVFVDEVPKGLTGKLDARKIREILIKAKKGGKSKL
Cytochrome P450 2C19 (Homo sapiens), sequence (P33261 whole entry, looked up): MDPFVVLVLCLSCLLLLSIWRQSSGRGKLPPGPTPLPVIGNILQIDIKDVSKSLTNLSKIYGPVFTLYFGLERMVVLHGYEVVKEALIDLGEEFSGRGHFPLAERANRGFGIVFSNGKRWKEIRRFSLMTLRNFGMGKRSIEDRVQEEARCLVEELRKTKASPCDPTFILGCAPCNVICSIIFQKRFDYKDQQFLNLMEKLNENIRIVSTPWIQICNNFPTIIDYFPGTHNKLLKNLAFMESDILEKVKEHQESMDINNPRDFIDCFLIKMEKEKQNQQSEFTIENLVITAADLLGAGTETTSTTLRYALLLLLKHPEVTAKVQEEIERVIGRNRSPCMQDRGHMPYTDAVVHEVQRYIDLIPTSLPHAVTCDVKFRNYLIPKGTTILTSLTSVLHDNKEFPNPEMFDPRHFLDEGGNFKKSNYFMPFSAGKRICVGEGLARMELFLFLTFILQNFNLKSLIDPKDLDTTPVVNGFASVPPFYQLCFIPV
Retinoic acid receptor RXR-alpha (Homo sapiens), sequence (P19793 whole entry, looked up): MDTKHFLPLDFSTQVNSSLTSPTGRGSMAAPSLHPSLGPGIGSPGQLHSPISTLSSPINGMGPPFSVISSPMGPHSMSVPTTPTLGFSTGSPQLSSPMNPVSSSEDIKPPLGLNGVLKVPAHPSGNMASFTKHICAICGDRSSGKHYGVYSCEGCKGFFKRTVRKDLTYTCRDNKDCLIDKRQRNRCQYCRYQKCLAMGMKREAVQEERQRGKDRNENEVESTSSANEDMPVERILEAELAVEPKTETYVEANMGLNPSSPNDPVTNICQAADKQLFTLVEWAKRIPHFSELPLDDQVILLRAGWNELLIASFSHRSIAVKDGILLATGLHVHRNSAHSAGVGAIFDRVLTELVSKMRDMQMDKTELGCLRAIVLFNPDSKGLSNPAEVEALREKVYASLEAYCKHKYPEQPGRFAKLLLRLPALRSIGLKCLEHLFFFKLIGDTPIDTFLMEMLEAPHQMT

ClC(Cl)=C(c1ccc(Cl)cc1)c1ccccc1Cl
active: [13] 6.33 µM | [14] 25.2 µM
not listed: [15] | [16] | [17] | [18] | [19] | [20]
inactive: all other assays above

CC(C)(C)c1cc(C(C)(C)C)c(O)c(C(C)(C)C)c1
active: [15] 15.5 µM

N#Cc1cc([N+](=O)[O-])ccc1N
not listed: [2] | [4] | [5] | [9] | [10] | [11] | [13] | [15]
inactive: all other assays above

CO/C=C(/C(=O)OC)c1ccccc1Oc1cc(Oc2ccccc2C#N)ncn1
active: [2] 20.6 µM | [16] 23.3 µM | [8] 24.3 µM | [9] 58.1 µM | [10] 21.7 µM | [11] 34.7 µM | [13] 2.39 µM | [14] 7.45 µM
inactive: [3] | [17] | [18] | [19] | [20]

O=C(Nc1ccccc1-c1ccc(Cl)cc1)c1cccnc1Cl
active: [17] 41.2 µM | [18] 46.3 µM | [19] 46.3 µM | [20] 46.3 µM | [13] 3.56 µM
not listed: [2] | [3] | [11] | [12] | [15] | [16]
inactive: all other assays above

Nc1ccc(Cl)cc1[N+](=O)[O-]
inactive: [15]

Cc1cc(C)c(C(=O)P(=O)(c2ccccc2)c2ccccc2)c(C)c1
active: [1] 38.9 µM | [16] 49 µM | [9] 54.5 µM | [13] 6.33 µM | [14] 15.9 µM
inactive: [3] | [20] | [8] | [11]

CC(c1ccccc1)(c1ccc(O)cc1)c1ccc(O)cc1
active: [1] 49 µM | [2] 61.1 µM | [16] 43.6 µM | [17] 43.6 µM | [18] 38.9 µM | [19] 43.6 µM | [13] 8.94 µM | [14] 8.94 µM
not listed: [9] | [15]
inactive: all other assays above

ClC1=C(Cl)C(Cl)(Cl)C(Cl)=C1Cl
inactive: [15]

OC(Cc1ccccc1Cl)(Cn1[nH]cnc1=S)C1(Cl)CC1 (stereo not drawn)
active: [13] 1.26 µM | [14] 0.894 µM
not listed: [2] | [3] | [11] | [15] | [16]
inactive: all other assays above

O=C1OC(=O)c2c(Cl)c(Cl)c(Cl)c(Cl)c21
inactive: [15]

c1ccc2c(c1)Sc1ccccc1N2CC1CN2CCC1CC2 (stereo not drawn)
inactive: [1] | [3] | [10] | [11] | [12] | [14]
active: [2] 29.8 µM | [4] 29.8 µM | [6] 21.3 µM | [17] 23.9 µM | [18] 19 µM | [19] 21.3 µM | [7] 23.9 µM | [8] 29.8 µM | [9] 11.9 µM

O=C1C(I)=CC(=C(c2cc(I)c(O)c(I)c2)c2ccccc2C(=O)O)C=C1I
active: [13] 13.8 µM | [14] 3.89 µM
not listed: [1] | [2] | [3]
inactive: all other assays above

Cc1nnc2n1-c1sc(CCc3ccc(CC(C)C)cc3)cc1C(c1ccccc1Cl)=NC2C (stereo not drawn)
inactive: [3] | [20] | [9]
active: [1] 26.8 µM | [2] 26.6 µM | [16] 9.52 µM | [14] 27.5 µM

Cc1ccc(N(SC(F)(Cl)Cl)S(=O)(=O)N(C)C)cc1
active: [1] 30.9 µM | [2] 30.6 µM | [3] 44.8 µM | [4] 30.6 µM | [5] 24.3 µM | [6] 11 µM | [16] 5.49 µM | [17] 11 µM | [18] 6.92 µM | [19] 6.92 µM | [20] 21.9 µM | [7] 15.5 µM | [9] 17.2 µM | [13] 10 µM | [14] 5.64 µM
inactive: [10] | [11] | [12]

ClC1=C(Cl)[C@]2(Cl)[C@@H]3[C@@H](Cl)[C@H]4O[C@H]4[C@@H]3C1(Cl)C2(Cl)Cl
inactive: [3] | [4] | [5] | [8] | [9] | [10] | [11] | [12]
active: [1] 49 µM | [14] 39.9 µM

COc1ccc(C(c2ccc(OC)cc2)C(Cl)(Cl)Cl)cc1
inactive: [2] | [4] | [5] | [17] | [18] | [19] | [8] | [11] | [12]
active: [16] 48.7 µM | [13] 0.354 µM | [14] 1.82 µM

OCC(c1ccc(Cl)cc1)c1ccc(Cl)cc1
inactive: [15] | [3] | [8] | [10] | [11] | [12]
active: [1] 49 µM | [2] 48.6 µM | [16] 34.7 µM | [17] 38.9 µM | [18] 38.9 µM | [19] 38.9 µM | [20] 43.6 µM | [13] 0.0894 µM | [14] 12.6 µM

CC1COC(Cn2cncn2)(c2ccc(Oc3ccc(Cl)cc3)cc2Cl)O1 (stereo not drawn)
active: [2] 27.3 µM | [16] 19.5 µM | [13] 0.0502 µM | [14] 1.12 µM
inactive: [1] | [3] | [17] | [20] | [9] | [12]

CCCCC(CC)COC(=O)CCCCC(=O)OCC(CC)CCCC (stereo not drawn)
inactive: [15]

CCCCC(CC)COC(=O)c1ccc(C(=O)OCC(CC)CCCC)cc1 (stereo not drawn)
inactive: [15]

CCc1cccc(CC)c1N
inactive: [15]

C=CC(=O)OCCCC
inactive: [15]

c1ccncc1
inactive: [15]

Clc1ccccc1-c1ccccc1Cl
inactive: [2] | [3] | [4] | [5] | [6] | [7] | [8] | [9] | [10] | [11] | [13]

O=[N+]([O-])c1cc(C(F)(F)F)ccc1Cl
inactive: [15]

O=C(O)C(c1ccc(Cl)cc1)c1ccc(Cl)cc1
inactive: [15]

O=C(c1ccc(Cl)cc1)c1ccc(Cl)cc1
inactive: [15]

CC(CCl)OC(C)CCl (stereo not drawn)
inactive: [15]
